# The supplement of paper PMC3334620
# Whole data set: some 33,000 sequences, median “E-score (-0.5 to 0.5)” near -0.041, cut for the highest 2% near 0.37. Only a selection was taken, and the highest values are over-represented in it overall.
# Target: T1, Ecm22 (UniProt Q05958)
# T1 sequence: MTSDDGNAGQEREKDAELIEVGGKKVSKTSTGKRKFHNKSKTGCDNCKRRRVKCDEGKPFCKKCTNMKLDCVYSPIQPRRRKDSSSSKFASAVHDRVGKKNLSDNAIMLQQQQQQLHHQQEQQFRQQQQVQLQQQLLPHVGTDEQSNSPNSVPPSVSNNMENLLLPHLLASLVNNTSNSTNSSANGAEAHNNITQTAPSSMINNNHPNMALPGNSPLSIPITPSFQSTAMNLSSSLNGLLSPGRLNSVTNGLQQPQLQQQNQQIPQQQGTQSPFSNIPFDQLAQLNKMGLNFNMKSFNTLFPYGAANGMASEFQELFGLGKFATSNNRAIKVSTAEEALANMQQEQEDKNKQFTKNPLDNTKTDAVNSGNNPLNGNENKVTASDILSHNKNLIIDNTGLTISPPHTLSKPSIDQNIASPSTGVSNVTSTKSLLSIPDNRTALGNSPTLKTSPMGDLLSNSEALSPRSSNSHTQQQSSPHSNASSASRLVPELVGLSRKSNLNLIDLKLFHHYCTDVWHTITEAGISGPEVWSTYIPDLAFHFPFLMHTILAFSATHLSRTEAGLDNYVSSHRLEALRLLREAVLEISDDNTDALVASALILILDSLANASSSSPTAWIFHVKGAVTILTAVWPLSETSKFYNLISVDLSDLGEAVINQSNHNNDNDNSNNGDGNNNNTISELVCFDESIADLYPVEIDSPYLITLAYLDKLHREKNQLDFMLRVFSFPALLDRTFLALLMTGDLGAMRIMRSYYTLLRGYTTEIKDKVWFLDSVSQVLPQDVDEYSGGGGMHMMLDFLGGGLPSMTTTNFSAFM
# Assay: PBM E-score (8-mer binding enrichment) (E-score (-0.5 to 0.5)); higher = stronger / more preferred TF binding
# Settings: protein concentration: 200 nM; construct: GST-full length
# Outline: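 Universal all-10-mer Agilent arrays, fresh or stripped once, were converted to double-stranded form by primer extension. GST-tagged yeast transcription factors from PURExpress in vitro transcription/translation, full-length or DNA-binding domain only, were applied at about 100-200 nM and detected with fluorescent anti-GST. After masliner normalisation, the Universal PBM Analysis Suite scored each ungapped eight-base word together with its reverse complement by E-score.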
row,Sequence,PBM E-score
1,ATAAATTA,0.326
2,CGTAGCTC,0.32
3,GAGTATAC,0.286
4,GCAGGTCC,0.0428
5,ATACGAAT,0.45
6,AACGAGTC,0.419
7,GAGGCGTA,0.155
8,ATCGATTG,0.0987
9,CTTCTGTC,-0.199
10,AAGTGCAA,-0.0854
11,AACGTTCC,0.259
12,GACGCCCC,-0.0249
13,ACTGTACT,-0.12
14,GTAACGAA,0.306
15,ACGTACCA,0.306
16,GGCGATGA,-0.00497
17,TGTACACA,0.0209
18,AGTCCGGC,-0.138
19,GTACGCGA,0.327
20,ACGAGACG,0.394
21,GCCGTTCA,0.229
22,AATCGTGC,0.221
23,CCGTACGA,0.445
24,CCGTCGTA,0.471
25,AGGAGGCA,-0.294

row,Sequence,PBM E-score
1,ACTTCGTA,0.434
2,AAACGATC,0.423
3,CTGCGGGA,-0.163
4,ATGACTTG,-0.136
5,GGTTCGAA,0.182
6,GCACGACA,0.114
7,GGCACCGA,-0.0384
8,AGAGGGAC,-0.0884
9,CGTAAACG,0.444
10,GGGAACAA,0.143
11,CCAACGAC,0.0154
12,CCTACGGA,-0.34
13,ATTTGAAC,0.0528
14,ACGTACCC,0.295
15,ACGAGGAC,0.42
16,ATCATACC,0.00527
17,CTCGTAAG,0.44
18,ATCGGTTA,0.362
19,CAGGGTAG,-0.148
20,GAGTCACA,0.0764
21,GTTCCAAC,0.135
22,AACGTACG,0.378
23,CCCGTTCA,0.267
24,CAGGCGCA,-0.24
25,CATACGCA,0.216

row,Sequence,PBM E-score
1,GGTACCCA,-0.145
2,ACCGTATA,0.459
3,TAATCCTA,0.00777
4,CGACGGGA,0.227
5,ACGCCCAC,-0.181
6,CCCTCCAG,-0.206
7,CTCGTTCA,0.47
8,AACTCTTC,0.0679
9,ACCCGTAT,0.391
10,CCGTATGC,0.268
11,AAATCTGA,-0.168
12,ATTCTACC,-0.12
13,GCAACGAA,0.406
14,ACGAATTC,0.269
15,CGTACCAC,0.446
16,CTCAACAG,-0.193
17,AGTATAAA,0.241
18,CCTTACGA,0.383
19,ATGGAACG,0.402
20,CTAGACAG,-0.189
21,CCTTGGCG,-0.159
22,GAATACGC,0.152
23,GCACGAGC,0.0624
24,AGTTGAAC,0.0747
25,AAACGAGT,0.456

row,Sequence,PBM E-score
1,ACCGTCGA,-0.216
2,AAGAGTAG,-0.211
3,AATCGATT,0.0191
4,CTTCTTCA,-0.341
5,AGCTGCGG,-0.00448
6,GTCGTAAA,0.473
7,AGTTCCGC,0.09
8,AGGCTGGG,-0.263
9,TCGAGAAA,0.0202
10,CGTGGACC,-0.108
11,ATACGTAT,0.374
12,CCTCGTAC,0.491
13,CCTCGTGC,0.0902
14,AACGAATG,0.429
15,GATCCACA,-0.13
16,ACGACGCA,0.412
17,GCAGCCGC,-0.0784
18,CCAAACGC,0.177
19,GCATACGC,0.199
20,TCCGAGCA,0.236
21,CCGAGCCA,0.138
22,GATACGCC,0.162
23,GCGTCGTA,0.471
24,AGGCTTGC,-0.219
25,ACTGTACC,-0.0754

row,Sequence,PBM E-score
1,GAAGTCGC,0.108
2,GAGAGACC,-0.21
3,GTTCGTGA,0.141
4,CGCGTTAC,0.159
5,AGCGAACA,0.198
6,CAGTACGA,0.423
7,GCCTCTAC,-0.123
8,CGTAAAGC,0.348
9,AACGAAAC,0.389
10,CTTCGTTC,0.47
11,ACAGATCT,-0.159
12,GGGTGGAA,-0.284
13,AGTCGTGA,0.0257
14,CCGAGTAC,0.24
15,GGCCGTAA,0.244
16,TCTTCGAA,0.108
17,ATGACGGC,-0.236
18,AACGACTT,0.336
19,CGTTTACA,0.405
20,AGTTTAAG,-0.127
21,AACGTATC,0.127
22,CGGTCTGC,0.0314
23,CTAGGAAA,-0.209
24,ATCATACG,0.404
25,AAATCGTC,0.127

row,Sequence,PBM E-score
1,ATGTCGTA,0.446
2,AGTACCAG,-0.14
3,AGGATGAG,-0.0765
4,GGGTCGAA,-0.0301
5,ACCGTTCC,0.434
6,ATTCGTTG,0.277
7,GGTACTAC,0.0611
8,TCGACAAA,0.178
9,ACTCCATA,-0.195
10,CCGGTAAG,0.0008
11,GTCGCTGA,-0.073
12,GTAAACCA,0.0466
13,CCGTACCC,0.433
14,CCAAGGGA,-0.0775
15,ACAACGAC,0.295
16,CTCTCGTC,0.0625
17,CACGATGA,0.19
18,CCCTACGG,-0.215
19,AGGAACAG,-0.257
20,AAGCGCAC,0.0929
21,CCGGGTAC,0.291
22,GGGGCTAC,-0.0133
23,ATTATACC,0.104
24,ATTACGTG,-0.0556
25,ACGACAAA,0.384

row,Sequence,PBM E-score
1,CCGGTACG,0.448
2,GTGGGTCA,-0.308
3,GGGAGAAA,-0.141
4,CGCATACC,0.16
5,ACTATCCT,-0.133
6,GGAGTAAA,0.0078
7,ACCGAGTG,0.159
8,CTTTTTCC,-0.068
9,ACGATACT,0.313
10,AGTACGGA,0.288
11,CATATATC,0.0903
12,AAGGACGT,0.0897
13,GATTAGCC,0.0338
14,GGGAACGA,0.492
15,GTGTTTCA,-0.0721
16,ATCCGTGC,-0.0378
17,CTCCTTCC,-0.152
18,ATGTATAC,0.179
19,AGTCGTAC,0.46
20,CATCGTCC,0.0413
21,ATCGTTAG,0.201
22,GGCTACGA,0.424
